Results published in PubChem BioAssay AID1053144 (Broad Institute, 2014).
Screen size: about 3,400 compounds; about 160 (4.7%) were called active.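 Rule for the calls: active = fitted curve reaches 30% activation at a concentration no higher than the top valid tested dose, luminescence rising; inconclusive = no clear call, values can overlap the other calls; inactive = signal moving opposite to the expected increase, plus the rest.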 These entries were drawn from the full list. Results with a measured potency or affinity are listed apart.

Assay: TCF/LEF reporter activation in neural progenitors – cell-based, iPS-derived NPC, luciferase, Wnt3a, cherry-pick, dose response (AID 1053144);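 note: Wnt3a stimulus is conditioned medium from Wnt3a-transfected mouse L cells at 5% in well; 0% = neutral control wells and 100% = CHIR-99021 positive control wells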
Details: Wnt3a EC25, 24 h; series mostly up to 26 µM

activation, inactive:
Cc1ccc(C)c(-n2ccnc2SCC(=O)Nc2cccc(S(=O)(=O)NC3=NCCC3)c2)c1
CCC(=O)Nc1c(C(=O)Nc2ccc3c(c2)OCCO3)oc2ccccc12
N=c1cc(C2(O)CCCCC2)n2c(nc3ccccc32)s1
Cc1ccnc(NC(=O)C2CC(=O)N(c3ccc4c(c3)OCCO4)C2)c1 (centres undefined)
c1ccc(-c2nnc(-c3ccccn3)nn2)nc1
CCC(=O)Nc1cc(C(=O)OCC(=O)c2ccccc2)ccc1C
COC(=O)[C@H](CCSC)NC(=O)c1cccnc1SC
O=C(CCN1C(=O)C2CCCCC2C1=O)Nc1nc2c(F)cc(F)cc2s1 (centres undefined)
CN(c1ccc(C(=O)NCCSC(C)(C)C)cc1)S(=O)(=O)c1ccccc1
Cc1ccc(C)c(OCc2nc3ccccc3[nH]2)c1
COc1cccc(NC(=O)n2ncc3c(C)cccc32)c1
COc1ccc(NC(=O)N2CCCc3ccccc32)cc1
O=C(Cc1noc2ccccc12)Nc1ccccn1
Cc1nc(C(C)NC(=O)CCc2nnc(CCCc3ccccc3)o2)c(C)s1 (centres undefined)
c1ccc2nc(SCc3cn4ccccc4n3)cnc2c1
CC(=O)Nc1ccc(-c2nc3ccccc3o2)cc1
CC(=O)Nc1ccc2oc(-c3ccccc3)nc2c1
O=C(N/N=C/c1ccc(F)cc1)c1ccccc1
Cc1ccc(NC(=O)COc2ccc3c(c2)OCO3)c(Cl)c1
COc1ccc(C(=O)Cc2ccc3c(c2)OCO3)c(O)c1
Cc1ccc(/C=N/NC(=O)c2cccs2)cc1[N+](=O)[O-]
COc1ccc(/C=N/Nc2ccc([N+](=O)[O-])cc2)cc1O
Cc1c(C(=O)OCC(=O)NCC2CCCO2)cccc1[N+](=O)[O-] (centres undefined)
Cc1cc(-c2nnc(-c3cccc(Cl)c3)o2)no1
COc1ccc(/C=C/C(=O)c2ccccc2)c(OC)c1
O=C(/C=C/c1ccc(O)cc1)c1ccccc1
O=S(=O)(c1ccccc1)n1ccc(-c2cnc(-c3ccccc3)s2)n1
O=C(Nc1ccc(F)c(Cl)c1)c1cc(-c2ccco2)on1
O=C(Nc1cccnc1Cl)c1cc(-c2ccco2)on1
CC(C)c1cc(C(=O)NCCc2ccccc2)no1
COc1ccc(NC(=O)c2cc(-c3ccco3)on2)cc1
Cc1ccc(NC(=O)/C=C/c2ccc3c(c2)OCO3)nc1
COc1ccc(CNC(=O)Nc2cccc(C)c2)cc1
Cc1ccc(SCC(=O)NC(=O)NCCC(C)C)c(C)c1
Cc1ccc(OCC(=O)Nc2ccc(Cl)cc2)c([N+](=O)[O-])n1
Cc1ccc(C(=O)CCC2CCCCC2=O)cc1 (centres undefined)
CCC(=O)Nc1cccc(-c2nc3ccc(C)cc3o2)c1
Cc1ccc2nc(-c3cccc(NC(=O)c4ccc5c(c4)OCCO5)c3)oc2c1
O=[N+]([O-])c1ccccc1N/N=C1\CCc2ccccc21
O=C(NCc1nnc(SCC(=O)N2CCCc3ccccc32)o1)c1c(F)cccc1Cl
COc1ccc(N=Cc2c(O)[nH]c3ccccc23)cc1
Fc1ccc(-c2nc3ccccc3[nH]2)cc1
CC(C)CSc1nnc2c(n1)[nH]c1ccccc12
O=C(/C=C(\Nc1ccccc1)c1ccccc1)c1ccccc1
Cc1ccc(SCc2cn3cc(Cl)ccc3n2)cc1
c1ccc2oc(SCc3cn4ccsc4n3)nc2c1
O=C(CNC(=O)c1ccccc1F)c1ccccc1
O=C(CCN1CCN(c2ccccc2)CC1)Nc1ccc(OCc2ccccc2)cc1
Cc1ccnc(NC(=O)c2ccc(S(=O)(=O)N3CCC(C)CC3)cc2)c1
O=C(/C=C/c1ccc(OC2CSC2)cc1)c1ccccc1
CSc1ccc(/C=N/NC(=O)c2cc(O)cc(O)c2)cc1
N=c1c2c(ncn1CCCO)Oc1c(ccc3ccccc13)C2c1ccccc1 (centres undefined)
COc1ccc(O)c(/C=N/N2CCCCC2)c1
COc1ccccc1CCc1nnc(CCC(=O)N(C)Cc2cccc3cnccc23)o1
C=CCn1cc(/C=N/Nc2nc3ccccc3[nH]2)c2ccccc21 6.37% [at 6 µM]
Clc1nc2ccccc2cc1/C=N/Nc1nc2ccccc2[nH]1
Cc1nn(-c2ccccc2)c(C)c1/C=N/Nc1nc2ccccc2[nH]1
C(=N\Nc1nc2ccccc2[nH]1)/c1ccc2c(c1)OCCO2
CC(/C=N/Nc1nc2ccccc2[nH]1)=C\c1ccccc1
Cc1ccsc1/C=N/Nc1nc2ccccc2[nH]1
C(=N\Nc1nc2ccccc2[nH]1)/c1cccc2cccnc12
C(=N\Nc1nc2ccccc2[nH]1)/c1cccs1
O=C(NCCc1ccccc1F)C(=O)Nc1nccs1
CSc1ccccc1OCc1cc(C(=O)N2CCCC(C)C2)no1 (centres undefined)
CCCC(=O)c1ccc(N2CCC(C)CC2)c(F)c1
COc1ccc(C(=O)Nc2nnc(SCC(=O)Nc3ccc(NC(C)=O)cc3)s2)c(OC)c1
Cc1ccc(NC(=O)c2ccc(F)cc2)nc1
CCOC(=O)c1cnc2c(-c3ccccc3)cnn2c1N
Cn1c(SCc2ccc(F)cc2)nnc1-c1ccccn1
COC(=O)c1c(-c2ccc(SC)cc2)sc2ccc(OC)cc12
O=C(O)c1cc(N/N=C/c2ccc(N3CCOCC3)cc2)ccc1Cl
Cc1ccc(NC(=O)c2ccccn2)c(Br)c1
Cc1cnc(NC(=O)c2ccccn2)s1
COc1ccc(NC(=O)Nc2ccc3oc(C)nc3c2)cc1
Fc1ccccc1-c1cc2ncccc2cn1
COc1cccc(C(=O)COC(=O)c2cccs2)c1
COc1ccc(C(=O)COC(=O)c2cccs2)cc1
CCn1c(COc2ccc(OC)cc2)nc2ccccc21
COc1cc(Cl)ccc1OCc1cc(C(=O)N(C)CC2CCCCO2)no1 (centres undefined)
COc1ccccc1OCc1cc(C(=O)N2CCN(C)C(c3ccccc3)C2)no1 (centres undefined)
Nc1nc(Nc2ccccc2)nc2ccccc12
Cc1ccccc1Nc1nc(N)c2ccccc2n1
CCOC(=O)c1oc2nc3c(cc2c1N)CCCC3
O=C(CSc1nnc(C2CC2)n1C1CC1)c1ccc(Br)s1
Oc1ccccc1-c1cc(-c2ccc(F)cc2)n[nH]1
Cc1ccccc1-c1cc(-c2ccccc2O)n[nH]1
COC(=O)c1cc(C)nc(Nc2nc(C(N)Cc3ccc(Cl)cc3)cs2)n1 (centres undefined)
CCOc1ccc(NC(=O)c2csc3c2CCCC3)cc1
Cc1ccc(NC(=O)c2csc3c2CCCC3)cc1
CCOc1ccc(NC(=O)c2ccc3c(c2)N(C)CCS3)cc1
O=C(CSc1ccsc1[N+](=O)[O-])NCc1ccco1
COc1ccccc1Nc1ncnc2c1cnn2-c1cccc(C)c1
CC(C)Nc1ncnc2c1cnn2-c1ccccc1
Cc1ccc(OCC(=O)Nc2ccccc2F)cc1C
c1ccc(CNc2ncnc3c2oc2ccccc23)nc1
c1ccc2c(c1)oc1c(NCC3CCCO3)ncnc12 (centres undefined)
CCOC(=O)N/N=C\c1ccccc1OC/C=C/c1ccccc1
O=C(/C=C/Nc1cccc(O)c1)c1ccccc1
COc1ccc(C(=O)Nc2ccccc2C(=O)NCc2ccco2)cc1OC
O=C(Nc1cccc([N+](=O)[O-])c1)c1ccc2c(c1)OCCO2
CC(=O)Nc1cccc(NC(=O)c2ccc(C)c([N+](=O)[O-])c2)c1
COc1ccc(-c2ccc(NC(=O)c3ccc(Br)o3)cc2)nn1
Cc1ccc(/C(=N/Nc2ncnc3ccccc23)C(=O)O)cc1
Cc1cccc(Nc2ncnc3ccccc23)c1
Cc1ccc(C(=O)Nc2cc3c(oc2=O)CCCC3=O)cc1
Cn1nnc2cc(C(=O)Nc3ccc4ccccc4c3)ccc21
CCOc1ccc(C2C=C(c3ccccc3)Nc3nnnn32)cc1 (centres undefined)
CCOc1ccc(-n2c(COc3ccc(C)cc3)nnc2SCC(N)=O)cc1
COc1ccc(C(=Cc2ccccc2[N+](=O)[O-])C(=O)O)cc1
O=C(Nc1ccc(NC(=O)C2CC2)cn1)c1ccccc1Cl
O=C(Nc1ccc(NC(=O)c2cccs2)cn1)c1ccccc1
COc1cc(NC(=O)c2cccs2)ccc1NC(=O)c1ccco1
O=C(NCC1CCCO1)c1cc(-c2ccc(Cl)cc2Cl)on1 (centres undefined)
O=C(Nc1ccc(F)cc1)c1cc(-c2ccccc2)no1
Cc1cc([N+](=O)[O-])ccc1NC(=O)/C=C/c1cccs1
COc1ccc2[nH]c3c(NCCCOC(C)C)ncnc3c2c1
CCN(C(=O)C=Cc1ccco1)c1ccccc1
O=C(CNc1ccc2ccccc2c1)N/N=C/c1ccc(OC(=O)/C=C/c2ccco2)cc1
Cc1ccccc1Cn1nnc(-c2cccc(C(=O)O)c2)n1
COc1ccc(S(=O)(=O)n2ccc(-c3cnc(-c4ccccc4)s3)n2)cc1
Cc1cccc(Nc2nc(-c3ccc(F)c(C)c3)cs2)n1
CC1CCCCN1C(=O)c1cc(-c2ccc3c(c2)OCO3)on1 (centres undefined)
Oc1oc(-c2ccc(Br)cc2)nc1/C=N/c1ccccn1
Cc1cccc(N2CC(C(=O)NC3CCCCCC3)CC2=O)c1C (centres undefined)
